From PubChem BioAssay (Tox21)
A number with no mark means an inactive call. Records with an inconclusive call do not appear. Where a call stands in place of a potency, no number is given. Activity calls are given as the source filed them. Unless noted, calls follow the shape of the dose curve; as a rule, active = well fitted curve in the direction sought with a large enough effect in the repeat runs; inconclusive = weak or mixed curves; inactive = no such curve, though single readings can be large; an effect the other way counts as inactive or inconclusive.

Test system: not listed separately
Test: qHTS assay to identify small molecule agonists of the estrogen receptor beta (ER-beta) signaling pathway - cell viability counter screen (AID 1259380); also: nearly all actives have a fitted effect of over 30% in size
Details: ER-beta-bla HEK293T viability, CellTiter-Glo luminescence, 16 h; series mostly up to 92.4 µM
How it was run: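 Cytotoxicity is measured in parallel with the reporter screen: after 16 hr compound exposure at 37C and a 2 hr LiveBLAzer step, CellTiter-Glo is added to the same ER-beta-UAS-bla HEK293T wells and luminescence read after 30 min.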

SMILES | Potency
O=c1[nH]c(=O)n([C@H]2O[C@H](CO)[C@@H](O)[C@@H]2O)cc1/C=C\Br | inactive
C=C(C)C(=O)NCCC[N+](C)(C)C | inactive
NCCN1CCNC1=O | inactive
Cc1cc(C)c(NC(=O)CN(CC(=O)O)CC(=O)O)c(C)c1Br | inactive
CCCC(=O)O[C@]1(C(=O)CCl)[C@@H](C)C[C@H]2[C@@H]3CCC4=CC(=O)C=C[C@]4(C)[C@@]3(F)C(=O)C[C@@]21C | inactive
CCC(C)OC(=O)N1CCCCC1CCO (stereo not drawn) | inactive
O=C(O)c1ccc[n+]([O-])c1 | inactive
CC(C)COC(=O)c1ccccc1O | inactive
COc1ccc2cc(C=O)ccc2c1 | inactive
COc1cccc(Br)c1 | inactive
C=C[Si](OC)(OC)OC | inactive
CC(C)CCCC(C)NCCC(C)C (stereo not drawn) | inactive
CSc1nc(NC2CC2)nc(NC(C)(C)C)n1 | inactive
CC(C)c1cccc(C(C)C)c1N | inactive
CC(=O)CCc1ccc(O)cc1 | inactive
C1C2OC2C2C1C1CC2C2OC12 (stereo not drawn) | inactive
CC1=CC(C)C(C=O)C(C)C1 (stereo not drawn) | inactive

SMILES | Potency
CNc1ncnc2nc[nH]c12 | inactive
CC/C=C\CCCCO | inactive
c1ccc2cnncc2c1 | inactive
NC(=O)c1c(Cl)cccc1Cl | inactive
COc1cc(CCC(C)=O)ccc1O | inactive
COc1cc(C(=O)N2CCOCC2)cc(OC)c1OC | inactive
C=C(C)C1CC=C(C)C(O)C1 (stereo not drawn) | inactive
CCCCCOC(=O)Nc1nc(=O)n([C@@H]2O[C@H](C)[C@@H](O)[C@H]2O)cc1F | inactive
O=C(O)c1ccccc1-c1ccc(C(F)(F)F)cc1 | inactive
CCCCCCCCCCCl | inactive
CCCCNc1ccccc1 | inactive
NC1CCN(c2cccc(Cl)n2)CC1 | inactive
OCC(CO)(CO)COCC(CO)(CO)CO | inactive
O=C(O)c1ccccc1S | inactive
CC(=O)NC(Cc1ccccc1)C(=O)O (stereo not drawn) | inactive
CCCCCCCCN(C)CCCCCCCC | inactive

Biological target: Androgen receptor (Homo sapiens) (UniProt P10275)
Sequence (P10275 whole entry, looked up): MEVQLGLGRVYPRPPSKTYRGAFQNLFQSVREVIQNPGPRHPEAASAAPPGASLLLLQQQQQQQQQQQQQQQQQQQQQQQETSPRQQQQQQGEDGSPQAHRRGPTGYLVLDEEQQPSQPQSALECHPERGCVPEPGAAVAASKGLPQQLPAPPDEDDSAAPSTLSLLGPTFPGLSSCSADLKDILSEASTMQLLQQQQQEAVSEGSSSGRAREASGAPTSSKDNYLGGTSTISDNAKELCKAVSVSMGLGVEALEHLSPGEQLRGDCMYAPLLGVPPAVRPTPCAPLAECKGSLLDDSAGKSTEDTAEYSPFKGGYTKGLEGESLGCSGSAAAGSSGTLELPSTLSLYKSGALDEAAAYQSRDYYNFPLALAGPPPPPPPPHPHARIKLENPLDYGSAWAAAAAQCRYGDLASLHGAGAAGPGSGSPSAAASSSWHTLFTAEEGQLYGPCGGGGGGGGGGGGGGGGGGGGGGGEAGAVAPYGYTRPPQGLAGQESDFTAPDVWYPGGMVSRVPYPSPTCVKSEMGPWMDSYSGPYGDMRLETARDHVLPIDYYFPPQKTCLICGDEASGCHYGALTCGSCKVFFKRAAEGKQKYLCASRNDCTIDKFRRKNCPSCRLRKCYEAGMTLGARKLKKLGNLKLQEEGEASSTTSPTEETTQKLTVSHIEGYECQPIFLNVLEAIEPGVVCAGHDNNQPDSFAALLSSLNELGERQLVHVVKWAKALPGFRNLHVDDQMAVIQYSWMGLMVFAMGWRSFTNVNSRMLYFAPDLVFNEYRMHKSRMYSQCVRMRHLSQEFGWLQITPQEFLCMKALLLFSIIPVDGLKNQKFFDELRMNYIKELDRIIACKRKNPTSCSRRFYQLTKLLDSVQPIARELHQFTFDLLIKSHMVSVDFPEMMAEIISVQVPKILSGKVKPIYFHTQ
Test: qHTS assay to identify small molecule agonists of the androgen receptor (AR) signaling pathway in the presence of an antagonist (AID 1259381; calls by dose curve; also: nearly all actives have a fitted effect of over 15% in size; also: potency is read from the fitted curve at half-maximal effect)
Details: MDA-kb2 MMTV-luciferase, AR agonist + nilutamide, 16 h; series mostly up to 42.5 µM
How it was run: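 Agonist-mode confirmation screen: human MDA-kb2 cells stably expressing luciferase under an MMTV promoter bearing AR and GR response elements, co-treated with 3.0uM nilutamide (final). Luminescence measured after 16hr compound incubation.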

SMILES | Potency
O=c1[nH]c(=O)n([C@H]2O[C@H](CO)[C@@H](O)[C@@H]2O)cc1/C=C\Br | inactive
CCCC(=O)O[C@]1(C(=O)CCl)[C@@H](C)C[C@H]2[C@@H]3CCC4=CC(=O)C=C[C@]4(C)[C@@]3(F)C(=O)C[C@@]21C | 4.7 nM (active)
O=C(O)c1ccc[n+]([O-])c1 | inactive
COc1ccc2cc(C=O)ccc2c1 | inactive
COc1cccc(Br)c1 | inactive
CC1=CCC2C(C1)C2(C)C (stereo not drawn) | inactive
CC(C)CCCC(C)NCCC(C)C (stereo not drawn) | inactive
COc1cc(CCC(C)=O)ccc1O | inactive
CCCCNc1ccccc1 | inactive
NC1CCN(c2cccc(Cl)n2)CC1 | inactive
CCCCCCCCN(C)CCCCCCCC | inactive

Test system: not listed separately
Test: qHTS assay to identify small molecule antagonists of the estrogen receptor beta (ER-beta) signaling pathway - cell viability counter screen (AID 1259382);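 also: HEK293T cells carrying ER-beta-UAS-bla reporter stimulated with estradiol; nearly all actives have a fitted effect of over 55% in size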
Details: ER-beta-UAS-bla HEK293T viability, CellTiter-Glo luminescence, 16 h; series mostly up to 92.4 µM
How it was run: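 Cytotoxicity counter screen multiplexed with the beta-lactamase antagonist assay: GripTite HEK293T ER-beta-bla cells were treated 16 hr with test chemicals in the presence of 1nM 17-beta-estradiol, and viability was measured by CellTiter-Glo.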

SMILES | Potency | activity change, negative = cytotoxicity
O=c1[nH]c(=O)n([C@H]2O[C@H](CO)[C@@H](O)[C@@H]2O)cc1/C=C\Br | inactive | 
C=C(C)C(=O)NCCC[N+](C)(C)C | inactive | 
NCCN1CCNC1=O | inactive | 
Cc1cc(C)c(NC(=O)CN(CC(=O)O)CC(=O)O)c(C)c1Br | inactive | 
CCCC(=O)O[C@]1(C(=O)CCl)[C@@H](C)C[C@H]2[C@@H]3CCC4=CC(=O)C=C[C@]4(C)[C@@]3(F)C(=O)C[C@@]21C | inactive | 
CCC(C)OC(=O)N1CCCCC1CCO (stereo not drawn) | inactive | 
CCCCCCC(=O)OCC | inactive | 
O=C(O)c1ccc[n+]([O-])c1 | inactive | 
CC(C)COC(=O)c1ccccc1O | inactive | 
COc1cccc(Br)c1 | inactive | 
CC1=CCC2C(C1)C2(C)C (stereo not drawn) | inactive | 
C=C[Si](OC)(OC)OC | inactive | 
CC(C)CCCC(C)NCCC(C)C (stereo not drawn) | inactive | 
CC(C)c1cccc(C(C)C)c1N | inactive | 
CC(=O)CCc1ccc(O)cc1 | inactive | 
C1C2OC2C2C1C1CC2C2OC12 (stereo not drawn) | inactive | 
CC1=CC(C)C(C=O)C(C)C1 (stereo not drawn) | inactive | 

SMILES | Potency | activity change, negative = cytotoxicity
CNc1ncnc2nc[nH]c12 | inactive | 
Cn1ccc2cc3c(cc21)CCN3C(=O)Nc1cccnc1 |  | -14.8% [at 19 µM]
CC/C=C\CCCCO | inactive | 
c1ccc2cnncc2c1 | inactive | 
NC(=O)c1c(Cl)cccc1Cl | inactive | 
COc1cc(C(=O)N2CCOCC2)cc(OC)c1OC | inactive | 
C=C(C)C1CC=C(C)C(O)C1 (stereo not drawn) | inactive | 
CCCCCOC(=O)Nc1nc(=O)n([C@@H]2O[C@H](C)[C@@H](O)[C@H]2O)cc1F | inactive | 
O=C(O)c1ccccc1-c1ccc(C(F)(F)F)cc1 | inactive | 
CCCCCCCCCCCl | inactive | 
CCCCNc1ccccc1 | inactive | 
NC1CCN(c2cccc(Cl)n2)CC1 | inactive | 
OCC(CO)(CO)COCC(CO)(CO)CO | inactive | 
O=C(O)c1ccccc1S | inactive | 
CC(=O)NC(Cc1ccccc1)C(=O)O (stereo not drawn) | inactive | 
COc1ccc(N=[N+]([O-])c2ccc(OC)cc2)cc1 | inactive | 
CCCCCCCCN(C)CCCCCCCC | inactive | 

Biological target: Estrogen receptor (Homo sapiens) (UniProt P03372)
Sequence (P03372 whole entry, looked up): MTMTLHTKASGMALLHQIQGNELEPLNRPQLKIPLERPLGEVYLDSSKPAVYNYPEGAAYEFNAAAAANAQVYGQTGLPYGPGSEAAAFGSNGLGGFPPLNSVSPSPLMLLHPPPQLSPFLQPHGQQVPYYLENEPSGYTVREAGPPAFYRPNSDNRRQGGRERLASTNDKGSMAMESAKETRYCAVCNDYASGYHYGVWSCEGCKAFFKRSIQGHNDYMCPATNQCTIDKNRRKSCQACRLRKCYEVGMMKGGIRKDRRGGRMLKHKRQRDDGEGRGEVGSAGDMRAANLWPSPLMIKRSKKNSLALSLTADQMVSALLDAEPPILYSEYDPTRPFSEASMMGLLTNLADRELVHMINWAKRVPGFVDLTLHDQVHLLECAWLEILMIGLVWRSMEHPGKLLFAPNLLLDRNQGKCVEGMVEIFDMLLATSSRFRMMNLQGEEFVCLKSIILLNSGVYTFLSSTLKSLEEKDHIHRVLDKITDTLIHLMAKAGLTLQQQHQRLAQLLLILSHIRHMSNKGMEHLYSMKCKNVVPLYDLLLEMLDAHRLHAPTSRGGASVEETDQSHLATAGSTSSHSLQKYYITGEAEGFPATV
Test: qHTS assay to identify small molecule agonists of the estrogen receptor alpha (ER-alpha) signaling pathway in the presence of an antagonist (AID 1259383; calls by dose curve; also: top concentration of the series differs between compounds; nearly all actives have a fitted effect of over 15% in size)
Details: VM7Luc4E2 cells, ERE-luciferase, +ICI-182,780, 22 h; series mostly up to 92.4 µM
How it was run: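 Agonist-mode confirmation in the presence of the ER antagonist ICI-182,780 at 10.0nM final. Breast-derived VM7Luc4E2 reporter cells were exposed to compounds for 22hr, and ERE-driven luciferase was quantified by luminescence.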

SMILES | Potency | activation
O=c1[nH]c(=O)n([C@H]2O[C@H](CO)[C@@H](O)[C@@H]2O)cc1/C=C\Br | inactive | 
C=C(C)C(=O)NCCC[N+](C)(C)C | inactive | 
NCCN1CCNC1=O | inactive | 
CCCC(=O)O[C@]1(C(=O)CCl)[C@@H](C)C[C@H]2[C@@H]3CCC4=CC(=O)C=C[C@]4(C)[C@@]3(F)C(=O)C[C@@]21C | inactive | 
O=C(O)c1ccc[n+]([O-])c1 | inactive | 
CC(C)COC(=O)c1ccccc1O | inactive | 
COc1ccc2cc(C=O)ccc2c1 | inactive | 
CC1=CCC2C(C1)C2(C)C (stereo not drawn) | inactive | 
C=C[Si](OC)(OC)OC | inactive | 
CC(C)CCCC(C)NCCC(C)C (stereo not drawn) | inactive | 
CC(C)c1cccc(C(C)C)c1N | inactive | 
CC(=O)CCc1ccc(O)cc1 | inactive | 
CC1=CC(C)C(C=O)C(C)C1 (stereo not drawn) | inactive | 
CNc1ncnc2nc[nH]c12 | inactive | 
Cn1ccc2cc3c(cc21)CCN3C(=O)Nc1cccnc1 |  | 12% [at 19 µM]
c1ccc2cnncc2c1 | inactive | 
NC(=O)c1c(Cl)cccc1Cl | inactive | 
C=C(C)C1CC=C(C)C(O)C1 (stereo not drawn) | inactive | 
O=C(O)c1ccccc1-c1ccc(C(F)(F)F)cc1 | inactive | 
CCCCCCCCCCCl | inactive | 
CCCCNc1ccccc1 | inactive | 
OCC(CO)(CO)COCC(CO)(CO)CO | inactive | 
O=C(O)c1ccccc1S | inactive | 
CC(=O)NC(Cc1ccccc1)C(=O)O (stereo not drawn) | inactive | 
CCCCCCCCN(C)CCCCCCCC | inactive | 
